This note sets out measurements from PubChem BioAssay (NCATS).

Records with an inconclusive call do not appear. Unmarked numbers belong to inactive results. The source made the active and inactive calls. Calls come from the whole dose curve; as a rule, active = well fitted cell-killing curve with a large enough effect; inconclusive = small, poorly fitted or top-dose-only effect, or effect the other way; inactive = no such curve, though single readings can be large or run the other way.
Potency is the fitted concentration of half-maximal effect.

This experiment in a line: Quantitative High-Throughput drug screen in 47 multiple myeloma cell lines against the NCATS MIPE library collection: KMS34_JCRB cell viability assay (AID 1918985).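 For viability, percent of control: 100% = DMSO-only wells and 0% = media-only wells.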 Note: nearly all actives have a fitted effect of over 40% in size. As to conditions: KMS34 myeloma viability, CellTiter-Glo ATP luminescence, 48 h; series mostly up to 45.8 µM; viability, percent of control: at the top concentration. The method in brief:
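Readout: median RLU from CellTiter-Glo after 5 min at room temperature. Preceding step was 48 h drug treatment of 500 cells/well at 37 °C, 5% CO2, with DMSO-only and media-only control wells.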
In general terms: ATP-based viability assays read luminescence as a measure of living cells.
Regarding `O=C1c2ccccc2-[n+]2ccc3c([nH]c4ccccc43)c21`, the Potency was 0.833 µM (active). Still for that read-out and setting: as for `CC[C@]1(O)C[C@@H]2CN(CCc3c([nH]c4ccccc34)[C@@](C(=O)OC)(c3cc4c(cc3OC)N(C=O)[C@@H]3C45CCN4CC=C[C@](CC)([C@H]45)[C@@H](OC(C)=O)[C@]3(O)C(=O)OC)C2)C1` (stereo not given in full), the figure is 23.5 µM (active). Consider `O=c1c(-c2ccc(O)cc2)coc2cc(O)ccc12`, for which the “viability, percent of control” value is 116%. For `O=C1NC(=O)C(=Cc2cccc(C(F)(F)F)c2)S1`, the “viability, percent of control” value is 97.7%. The same measure, in the same setting: then `CC(=O)OC1C(C)OC(Oc2c(-c3ccc(O)cc3)oc3cc(O)cc(O)c3c2=O)C(O)C1OC(C)=O` (stereo not given), with 108%.

Consider `COCCOc1nc(-c2ccc(Cl)c(Cl)c2)n(-c2ccc(NC(=O)CCl)cc2)n1`, for which the Potency was 18.7 µM (active). Still for that read-out and setting: then `CS(=O)(=O)N(Cc1ccco1)CC(O)Cn1c2ccccc2c2ccccc21` (stereo not given), with 16.6 µM (active). Still for that read-out and setting: then `Oc1ccc(C2CCN(c3ccnc4ccccc34)CC2)cc1O`, with 16.6 µM (active); and `CN(C)C1CCN(C(=O)c2ccc(NC(=O)Nc3nc(N4CCOCC4)nc(N4CCOCC4)n3)cc2)CC1`, with 0.132 µM (active). Regarding `Oc1ccc(C2=Cc3ccc(O)cc3OC2)cc1`, the Potency was 0.662 µM (active).
